Results from PubChem BioAssay (Tox21).
Several values for one entry are separate records, joined by “and”; a condition that tells them apart may be missing. Equal entries are not always repeated. Inconclusive results are not listed. Some compounds were tested as several samples or in several runs, with calls that do not always agree. Activity calls are given as the source filed them. Unless noted, calls come from the whole dose curve; as a rule, active = well fitted curve in the direction sought with a large enough effect in the repeat runs; inconclusive = weak or mixed curves; inactive = no such curve, though single readings can be large; an effect the other way counts as inactive or inconclusive.

Tests used:
[1] = qHTS assay for small molecule agonists of the p53 signaling pathway (AID 651631; calls by dose curve; note: nearly all actives have a fitted effect of over 15% in size; note: potency is the fitted concentration of half-maximal effect)
How it was run: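 We treat p53RE-bla HCT-116 cells with compounds for 16 h at 37 °C, add LiveBLAzer B/G FRET substrate for 2 h at room temperature, and measure fluorescence intensity.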

[2] = qHTS assay for small molecules that induce genotoxicity in human embryonic kidney cells expressing luciferase-tagged ATAD5 (AID 651632); note: nearly all actives have a fitted effect of over 15% in size
How it was run: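 HEK293T cells carrying a luciferase reporter tagged to ATAD5 were exposed to compound or DMSO vehicle for 16 hr at 37C, 5% CO2. Amplite was added, and after 30 min at room temperature luciferase activity was read as a marker of ATAD5 induction.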

[3] = qHTS assay for small molecule agonists of the p53 signaling pathway - cell viability (AID 651633; calls by dose curve;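 note: p53RE-bla HCT reporter cells with a stable beta-lactamase p53 reporter; series mostly up to about 83 µM; nearly all actives have a fitted effect of over 30% in size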)
How it was run: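 Viability counter-read: CellTiter-Glo luminescence (30 min, room temperature) in the same p53RE-bla plates. These plates had been exposed to compounds for 16 h at 37 C.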

[4] = qHTS assay for small molecules that induce genotoxicity in human embryonic kidney cells expressing luciferase-tagged ATAD5 - cell viability (AID 651634; calls by dose curve; note: nearly all actives have a fitted effect of over 25% in size)
How it was run: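 HEK293T cells expressing luciferase-tagged ATAD5 were exposed to compound or DMSO for 15.5 hr at 37C, 5% CO2. Viability was then read as live-cell protease activity by CellTiter-Fluor fluorescence after 30 min at 37C.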

[5] = qHTS assay for small molecule disruptors of the mitochondrial membrane potential - cell viability (AID 720634; calls by dose curve;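 note: human HepG2 liver cancer cells; series mostly up to about 83 µM; nearly all actives have a fitted effect of over 20% in size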)
How it was run: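 HepG2 cells seeded overnight at 37 C, then exposed to compound or DMSO for 1 hr at 37 C, 5% CO2. m-MPI dye added, then CellTiter-Glo for 30 min at room temperature; viability read as ATP luminescence.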

[6] = qHTS assay for small molecule disruptors of the mitochondrial membrane potential (AID 720635); note: potency is the fitted concentration of half-maximal effect
How it was run: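 Mitochondrial membrane potential tracked with Mito-MPS dye, red aggregates (ex 540/em 590 nm) against green monomers (ex 490/em 535 nm). Compound treatment 1 hr at 37C, dye 30 min in HepG2.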

[7] = qHTS assay to test for compound auto fluorescence at 590 nm (red) in HepG2 cells (AID 720674)
How it was run: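 Red autofluorescence (Ex/Em 540/590 nm, Rose Bengal sodium equivalents) was measured in HepG2 cells, 2,000 per well in MEM plus 10% FBS, plated overnight at 37 C. Readings were taken 1 hr after adding 23 nL compound or DMSO, at 37 C and 5% CO2.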

[8] = qHTS assay to test for compound auto fluorescence at 535 nm (green) in HepG2 cells (AID 720675)
[9] = qHTS assay to test for compound auto fluorescence at 460 nm (blue) in HEK293 cells (AID 720678); note: potency is the fitted concentration of half-maximal effect
How it was run: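 After cell attachment (4-5 hr, 37C), compounds were pinned onto HEK293 monolayers in 10% dialyzed FBS medium. The blue channel (405/460 nm) was read following overnight culture. Equivalency was calculated against triamterene.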

[10] = qHTS assay to test for compound auto fluorescence at 590 nm (red) in HEK293 cells (AID 720679)
How it was run: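 Plates of HEK293 cells (10% dialyzed FBS) are treated with 23 nL compound or DMSO vehicle after a 4-5 hr attachment period, incubated overnight at 37C, and read for red fluorescence at 540/590nm.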

Measured: Potency
Tags give direction and shape of the fitted curve or compound fluorescence and quenching.

O=C1C(N(CO)C(=O)NCO)N(CO)C(=O)N1CO (centres undefined)
inactive: [1] | [2] | [3] | [4] | [5] | [6] | [7] | [8] | [9] | [10]

CC(=O)C(C)C
inactive: [1] | [2] | [3] | [4] | [5] | [6] | [7] | [8] | [9] | [10]

COCN(COC)c1nc(N(COC)COC)nc(N(COC)COC)n1
inactive: [1] | [2] | [3] | [4] | [5] | [6] | [7] | [8] | [9] | [10]

Cc1ccncc1
inactive: [1] | [2] | [3] | [4] | [5] | [6] | [7] | [8] | [9] | [10]

C[Si](C)(C)N[Si](C)(C)C
inactive: [1] | [2] | [3] | [4] | [5] | [6] | [7] | [8] | [9] | [10]

COc1ccc([C@@H]2CC(=O)c3c(O)cc(O[C@@H]4O[C@H](CO[C@@H]5O[C@@H](C)[C@H](O)[C@@H](O)[C@H]5O)[C@@H](O)[C@H](O)[C@H]4O)cc3O2)cc1OC
inactive: [1] | [2] | [3] | [4] | [5] | [6] | [7] | [8] | [9] | [10]

Cc1ccc(C(C)C)cc1
inactive: [1] | [2] | [3] | [4] | [5] | [6] | [7] | [8] | [9] | [10]

Cc1ccc([N+](=O)[O-])cc1N
inactive: [1] | [2] | [3] | [4] | [5] | [6] | [7] | [8] | [9] | [10]

CN1CCCC1=O
inactive: [1] | [2] | [3] | [4] | [5] | [6] | [7] | [8] | [9] | [10]

CCCCCCC(=O)O
inactive: [1] | [2] | [3] | [4] | [5] | [6] | [7] | [8] | [9] | [10]

CC/C=C(\C(=O)N[C@@H]1C(=O)N2C(C(=O)OCOC(=O)C(C)(C)C)=C(COC(N)=O)CS[C@H]12)c1csc(N)n1
inactive: [1] | [2] | [3] | [4] | [5] | [6] | [7] | [8] | [9] | [10]

CC(O)CNCC(C)O (centres undefined)
inactive: [1] | [2] | [3] | [4] | [5] | [6] | [7] | [8] | [9] | [10]

CCCCCCCCCCCCCC(=O)O
inactive: [1] | [2] | [3] | [4] | [5] | [6] | [7] | [8] | [9] | [10]

CCCCC(CC)COC(=O)c1ccc(C(=O)OCC(CC)CCCC)cc1 (centres undefined)
inactive: [1] | [2] | [3] | [4] | [5] | [6] | [7] | [8] | [9] | [10]

CCn1cc(C(=O)O)c(=O)c2cc3c(cc21)OCO3
inactive: [1] | [2] | [3] | [4] | [5] | [6] | [7] | [8] | [9] | [10]

Cc1cc(C)c(O)c(C)c1
inactive: [1] | [2] | [3] | [4] | [5] | [6] | [7] | [8] | [9] | [10]

CCOC(=O)c1ccc(O)cc1
inactive and 21.7 µM (active): [6]
inactive: [1] | [2] | [3] | [4] | [5] | [7] | [8] | [9] | [10]

CCCCC(=O)O
inactive: [1] | [2] | [3] | [4] | [5] | [6] | [7] | [8] | [9] | [10]

OCc1ccc(Cl)cc1Cl
inactive: [1] | [2] | [3] | [4] | [5] | [6] | [7] | [8] | [9] | [10]

Nc1nc(N)c2nc(-c3ccccc3)c(N)nc2n1
active: [1] 26.6 µM and 15.5 µM and 34.4 µM | [9] 14.1 µM [fluorescent] and 31.6 µM [fluorescent] and 35.5 µM [fluorescent]
inactive: [2] | [3] | [4] | [5] | [6] | [7] | [8] | [10]

Brc1ccc(Oc2ccc(Br)cc2)cc1
inactive: [1] | [2] | [3] | [4] | [5] | [7] | [8] | [9] | [10]
active: [6] 21.7 µM and 27.3 µM

CCc1cccc(CC)c1N
inactive: [1] | [2] | [3] | [4] | [5] | [6] | [7] | [8] | [9] | [10]

CCc1cccc(O)c1
inactive: [1] | [2] | [3] | [4] | [5] | [6] | [7] | [8] | [9] | [10]

Oc1ccc(Cc2ccccc2O)cc1
active: [6] 11 µM and 27.3 µM
inactive: [1] | [2] | [3] | [4] | [5] | [7] | [8] | [9] | [10]

C=C(CC(=O)O)C(=O)O
inactive: [1] | [2] | [3] | [4] | [5] | [6] | [7] | [8] | [9] | [10]

O=C(O)C1=NN(c2ccc(S(=O)(=O)O)cc2)C(=O)C1
inactive: [1] | [2] | [3] | [4] | [5] | [6] | [7] | [8] | [9] | [10]

NC(N)=S
inactive: [1] | [2] | [3] | [4] | [5] | [6] | [7] | [8] | [9] | [10]

CCCN(CCC)C(=O)SCC
inactive: [1] | [2] | [3] | [4] | [5] | [6] | [7] | [8] | [9] | [10]

Cc1nnc(NS(=O)(=O)c2ccc(N)cc2)s1
inactive: [1] | [2] | [3] | [4] | [5] | [6] | [7] | [8] | [9] | [10]

CC(=O)c1nccs1
inactive: [1] | [2] | [3] | [4] | [5] | [6] | [7] | [8] | [9] | [10]

Nc1cccc(C(F)(F)F)c1
inactive: [1] | [2] | [3] | [4] | [5] | [6] | [7] | [8] | [9] | [10]

COc1c2ccoc2cc2oc(=O)ccc12
inactive: [1] | [2] | [3] | [4] | [5] | [6] | [7] | [8] | [9] | [10]

O=Cc1ccc(CO)o1
inactive: [1] | [2] | [3] | [4] | [5] | [6] | [7] | [8] | [9] | [10]

CC/C(C)=N/O
inactive: [1] | [2] | [3] | [4] | [5] | [6] | [7] | [8] | [9] | [10]

O=C(c1ccccc1)c1ccc(O)c(O)c1O
inactive: [1] | [2] | [3] | [4] | [5] | [7] | [8] | [9] | [10]
active: [6] 48.6 µM

CC(C)(C)NC[C@H](O)COc1nsnc1N1CCOCC1
inactive: [1] | [2] | [3] | [4] | [5] | [6] | [7] | [8] | [9] | [10]

Cc1cc(CC(=O)O)n(C)c1C(=O)c1ccc(Cl)cc1
inactive: [1] | [2] | [3] | [4] | [5] | [6] | [7] | [8] | [9] | [10]

CC(=O)CC(=O)N(C)C
inactive: [1] | [2] | [3] | [4] | [5] | [6] | [7] | [8] | [9] | [10]

CC1(C)C(=O)N(Cl)C(=O)N1Cl
inactive: [1] | [2] | [3] | [4] | [5] | [6] | [7] | [8] | [9] | [10]

Cc1ccccc1Cl
inactive: [1] | [2] | [3] | [4] | [5] | [6] | [7] | [8] | [9] | [10]

CC(=O)OC[C@H]1O[C@@](COC(C)=O)(O[C@H]2O[C@H](COC(C)=O)[C@@H](OC(C)=O)[C@H](OC(C)=O)[C@H]2OC(C)=O)[C@@H](OC(C)=O)[C@@H]1OC(C)=O
inactive: [1] | [2] | [3] | [4] | [5] | [6] | [7] | [8] | [9] | [10]

O=[N+]([O-])c1cc(C(F)(F)F)ccc1Cl
inactive: [1] | [2] | [3] | [4] | [5] | [6] | [7] | [8] | [9] | [10]

OC[C@H]1O[C@@H](Oc2ccc(O)cc2)[C@H](O)[C@@H](O)[C@@H]1O
inactive: [1] | [2] | [3] | [4] | [5] | [6] | [7] | [8] | [9] | [10]

O=C1OC(=O)c2c(Cl)c(Cl)c(Cl)c(Cl)c21
inactive: [1] | [2] | [3] | [4] | [5] | [6] | [7] | [8] | [9] | [10]

NC(=O)c1ncn([C@@H]2O[C@H](CO)[C@@H](O)[C@H]2O)n1
inactive: [2] | [3] | [4] | [5] | [6] | [7] | [8] | [9] | [10]
active: [1] 13.3 µM and 64.4 µM

O=[N+]([O-])c1ccccc1C(F)(F)F
inactive: [1] | [2] | [3] | [4] | [5] | [6] | [7] | [8] | [9] | [10]

CCCCCNCCCCC
inactive: [1] | [2] | [3] | [4] | [5] | [6] | [7] | [8] | [9] | [10]

N[C@@H](Cc1cc(I)c(Oc2ccc(O)c(I)c2)c(I)c1)C(=O)O
active: [6] 23.7 µM
inactive: [1] | [2] | [3] | [4] | [5] | [7] | [8] | [9] | [10]

CC(C)(CO)CO
inactive: [1] | [2] | [3] | [4] | [5] | [7] | [8] | [9] | [10]
